Measurements as given in the supplement of paper PMC6555819.

Tests used:
Experiment in all cases: PBM binding z-score (relative to random genomic background probes); higher = stronger binding; sequences stand for … in GC…GCGATTGACAGCGTAGAATGAAGG
[1] = system: FXR:RXRa (NR concentration 270 nM, RXRa partner concentration 90 nM)
How it was run: (§1)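 Ligand-free nuclear receptor dimers were bound for 1 h to custom Agilent 4×180K protein-binding microarrays. Detection used antibodies against each partner (one per run). Binding z-scores rest on regression-normalized fluorescence, with random background probes as the reference.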

[2] = system: LXRa:RXRa (NR concentration 270 nM, RXRa partner concentration 90 nM)
How it was run: as §1

[3] = system: LXRa homodimer (NR concentration 270 nM)
How it was run: as §1

[4] = system: LXRb:RXRa (NR concentration 270 nM, RXRa partner concentration 90 nM)
How it was run: as §1

[5] = system: LXRb homodimer (NR concentration 270 nM)
How it was run: as §1

[6] = system: PPARa:RXRa (NR concentration 270 nM, RXRa partner concentration 90 nM)
How it was run: as §1

[7] = system: PPARg:RXRa (NR concentration 180 nM, RXRa partner concentration 90 nM)
How it was run: as §1

[8] = system: PPARg:RXRa 270nM:90nM, anti-RXR (NR concentration 270 nM, RXRa partner concentration 90 nM)
How it was run: as §1

[9] = system: PPARg:RXRa 30nM:10nM, anti-RXR (NR concentration 30 nM, RXRa partner concentration 10 nM)
How it was run: as §1

[10] = system: PPARg:RXRa 90nM:30nM, anti-RXR (NR concentration 90 nM, RXRa partner concentration 30 nM)
How it was run: as §1

[11] = system: PPARg:RXRa DBDmut IVT, anti-RXR (DBD mutation: RXRa K156A/R161A, NR concentration 270 nM, RXRa partner concentration 90 nM)
How it was run: as §1

[12] = system: PPARg:RXRa IVT, anti-PPARg (NR concentration 270 nM, RXRa partner concentration 90 nM)
How it was run: as §1

[13] = system: PPARg DBDmut:RXRa IVT, anti-PPARg (DBD mutation: PPARg1 K132A/R137A, NR concentration 270 nM, RXRa partner concentration 90 nM)
How it was run: as §1

[14] = system: PPARg DBDmut IVT, anti-PPARg (DBD mutation: PPARg1 K132A/R137A, NR concentration 270 nM)
How it was run: as §1

[15] = system: PPARg homodimer (NR concentration 180 nM)
How it was run: as §1

[16] = system: PXR:RXRa (NR concentration 270 nM, RXRa partner concentration 90 nM)
How it was run: as §1

[17] = system: PXR homodimer (NR concentration 270 nM)
How it was run: as §1

[18] = system: RARa:RXR (NR concentration 270 nM, RXRa partner concentration 90 nM)
How it was run: as §1

[19] = system: RARa homodimer (NR concentration 270 nM)
How it was run: as §1

[20] = system: RARb:RXRa (NR concentration 270 nM, RXRa partner concentration 90 nM)
How it was run: as §1

## ACTCGGAGGACAAAGGTCAGAGCCACGCCAGTGA
[1]
  PBM binding z-score: 4.39
[2]
  PBM binding z-score: 4.56
[3]
  PBM binding z-score: 1.53
[4]
  PBM binding z-score: 3.52
[5]
  PBM binding z-score: 0.161
[6]
  PBM binding z-score: 5.36
[7]
  PBM binding z-score: 8.4
[8]
  PBM binding z-score: 7.54
[9]
  PBM binding z-score: 6.19
[10]
  PBM binding z-score: 8.08
[11]
  PBM binding z-score: 0.449
[12]
  PBM binding z-score: 3.88
[13]
  PBM binding z-score: 0.243
[14]
  PBM binding z-score: 0.0578
[15]
  PBM binding z-score: 3.83
[16]
  PBM binding z-score: 4.03
[17]
  PBM binding z-score: 0.202
[18]
  PBM binding z-score: 5.5
[19]
  PBM binding z-score: 1.68
[20]
  PBM binding z-score: 4.73

## AGCATGAGGTTAAGATCAGGGAAACAGAATACAT
[1]
  PBM binding z-score: 1.97
[2]
  PBM binding z-score: 2.02
[3]
  PBM binding z-score: 0.07
[4]
  PBM binding z-score: 1.75
[5]
  PBM binding z-score: 0.151
[6]
  PBM binding z-score: 3.06
[7]
  PBM binding z-score: 1.14
[8]
  PBM binding z-score: 1.04
[9]
  PBM binding z-score: 0.357
[10]
  PBM binding z-score: 0.819
[11]
  PBM binding z-score: 0.0322
[12]
  PBM binding z-score: 0.624
[13]
  PBM binding z-score: 0.52
[14]
  PBM binding z-score: -0.142
[15]
  PBM binding z-score: 0.333
[16]
  PBM binding z-score: 1.23
[17]
  PBM binding z-score: 0.477
[18]
  PBM binding z-score: 2.07
[19]
  PBM binding z-score: 0.813
[20]
  PBM binding z-score: 2.02

## TAACCAAGGTGAGCTGAGGTCGTTGATCCAACTC
[1]
  PBM binding z-score: 2.66
[2]
  PBM binding z-score: 1.63
[3]
  PBM binding z-score: -0.195
[4]
  PBM binding z-score: 0.348
[5]
  PBM binding z-score: -0.934
[6]
  PBM binding z-score: 1.81
[7]
  PBM binding z-score: 0.206
[8]
  PBM binding z-score: 0.531
[9]
  PBM binding z-score: -0.0525
[10]
  PBM binding z-score: 0.137
[11]
  PBM binding z-score: 0.67
[12]
  PBM binding z-score: 1.99
[13]
  PBM binding z-score: -0.13
[14]
  PBM binding z-score: 0.366
[15]
  PBM binding z-score: -0.0916
[16]
  PBM binding z-score: 4.88
[17]
  PBM binding z-score: 0.136
[18]
  PBM binding z-score: 1.74
[19]
  PBM binding z-score: -0.541
[20]
  PBM binding z-score: 1.81

## GTACCAAGGTGAATAGGTCGTTGCTGAGTAGGCG
[1]
  PBM binding z-score: 0.799
[2]
  PBM binding z-score: 0.799
[3]
  PBM binding z-score: -0.43
[4]
  PBM binding z-score: 0.493
[5]
  PBM binding z-score: -0.623
[6]
  PBM binding z-score: 2.23
[7]
  PBM binding z-score: 1.21
[8]
  PBM binding z-score: 1.71
[9]
  PBM binding z-score: -0.00379
[10]
  PBM binding z-score: 1.18
[11]
  PBM binding z-score: 1.82
[12]
  PBM binding z-score: 2.55
[13]
  PBM binding z-score: -0.221
[14]
  PBM binding z-score: 0.00615
[15]
  PBM binding z-score: 0.964
[16]
  PBM binding z-score: 0.496
[17]
  PBM binding z-score: -0.427
[18]
  PBM binding z-score: 1.55
[19]
  PBM binding z-score: -0.268
[20]
  PBM binding z-score: 1.96

## AGAACGAGGGCAATGAGTTGATAGAACGGGTGGC
[1]
  PBM binding z-score: 0.324
[2]
  PBM binding z-score: 0.221
[3]
  PBM binding z-score: -0.321
[4]
  PBM binding z-score: -0.103
[5]
  PBM binding z-score: -0.564
[6]
  PBM binding z-score: 0.984
[7]
  PBM binding z-score: 1.53
[8]
  PBM binding z-score: 0.857
[9]
  PBM binding z-score: 0.188
[10]
  PBM binding z-score: 0.62
[11]
  PBM binding z-score: 3.29
[12]
  PBM binding z-score: 2.76
[13]
  PBM binding z-score: 0.559
[14]
  PBM binding z-score: -0.194
[15]
  PBM binding z-score: 0.0958
[16]
  PBM binding z-score: 1.47
[17]
  PBM binding z-score: 4.31
[18]
  PBM binding z-score: 0.324
[19]
  PBM binding z-score: -0.124
[20]
  PBM binding z-score: 1.83

## TCGAGTAGGTTAGTCGGGGCAGTCAGCCAACATA
[1]
  PBM binding z-score: 0.0181
[2]
  PBM binding z-score: -0.31
[3]
  PBM binding z-score: -0.676
[4]
  PBM binding z-score: 0.0169
[5]
  PBM binding z-score: -0.869
[6]
  PBM binding z-score: 0.556
[7]
  PBM binding z-score: -0.388
[8]
  PBM binding z-score: 0.946
[9]
  PBM binding z-score: 0.987
[10]
  PBM binding z-score: 0.955
[11]
  PBM binding z-score: 2.19
[12]
  PBM binding z-score: 1.95
[13]
  PBM binding z-score: -0.923
[14]
  PBM binding z-score: -0.0532
[15]
  PBM binding z-score: -0.451
[16]
  PBM binding z-score: -0.323
[17]
  PBM binding z-score: -0.507
[18]
  PBM binding z-score: 0.0728
[19]
  PBM binding z-score: -0.469
[20]
  PBM binding z-score: 0.59
